# Shown are actives, neighbours in structure and some others; about 4.7% of the full set was active somewhere.
# SDO1 yeast rescue = compounds rescuing growth of sdo1-depleted yeast, bone marrow failure model; S. cerevisiae sdo1-depleted JHY4D growth rescue, OD600 30 h; active compounds read high; pdr5 snq2 efflux-pump mutant strain; AID 817; z-score at 10 µM; 0.21% of 140,000 active;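 active = z-score above 3 at both the 24 hr and the 30 hr optical density reads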;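 also: z-score against mean and SD of all compound wells on the same plate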
# Cav32 inh = blocks human Cav3.2 T-type calcium channel; O95180; Cav3.2-expressing cells, Fluo-4 calcium fluorescence FDSS; active compounds read low; B-score at 10 µM; 4% of 100,000 active;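 active = single-dose well whose peak fluorescence ratio is a statistical outlier from its plate by either plate-standardised score or position-corrected B-score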
# Target sequence (O95180 whole entry, looked up): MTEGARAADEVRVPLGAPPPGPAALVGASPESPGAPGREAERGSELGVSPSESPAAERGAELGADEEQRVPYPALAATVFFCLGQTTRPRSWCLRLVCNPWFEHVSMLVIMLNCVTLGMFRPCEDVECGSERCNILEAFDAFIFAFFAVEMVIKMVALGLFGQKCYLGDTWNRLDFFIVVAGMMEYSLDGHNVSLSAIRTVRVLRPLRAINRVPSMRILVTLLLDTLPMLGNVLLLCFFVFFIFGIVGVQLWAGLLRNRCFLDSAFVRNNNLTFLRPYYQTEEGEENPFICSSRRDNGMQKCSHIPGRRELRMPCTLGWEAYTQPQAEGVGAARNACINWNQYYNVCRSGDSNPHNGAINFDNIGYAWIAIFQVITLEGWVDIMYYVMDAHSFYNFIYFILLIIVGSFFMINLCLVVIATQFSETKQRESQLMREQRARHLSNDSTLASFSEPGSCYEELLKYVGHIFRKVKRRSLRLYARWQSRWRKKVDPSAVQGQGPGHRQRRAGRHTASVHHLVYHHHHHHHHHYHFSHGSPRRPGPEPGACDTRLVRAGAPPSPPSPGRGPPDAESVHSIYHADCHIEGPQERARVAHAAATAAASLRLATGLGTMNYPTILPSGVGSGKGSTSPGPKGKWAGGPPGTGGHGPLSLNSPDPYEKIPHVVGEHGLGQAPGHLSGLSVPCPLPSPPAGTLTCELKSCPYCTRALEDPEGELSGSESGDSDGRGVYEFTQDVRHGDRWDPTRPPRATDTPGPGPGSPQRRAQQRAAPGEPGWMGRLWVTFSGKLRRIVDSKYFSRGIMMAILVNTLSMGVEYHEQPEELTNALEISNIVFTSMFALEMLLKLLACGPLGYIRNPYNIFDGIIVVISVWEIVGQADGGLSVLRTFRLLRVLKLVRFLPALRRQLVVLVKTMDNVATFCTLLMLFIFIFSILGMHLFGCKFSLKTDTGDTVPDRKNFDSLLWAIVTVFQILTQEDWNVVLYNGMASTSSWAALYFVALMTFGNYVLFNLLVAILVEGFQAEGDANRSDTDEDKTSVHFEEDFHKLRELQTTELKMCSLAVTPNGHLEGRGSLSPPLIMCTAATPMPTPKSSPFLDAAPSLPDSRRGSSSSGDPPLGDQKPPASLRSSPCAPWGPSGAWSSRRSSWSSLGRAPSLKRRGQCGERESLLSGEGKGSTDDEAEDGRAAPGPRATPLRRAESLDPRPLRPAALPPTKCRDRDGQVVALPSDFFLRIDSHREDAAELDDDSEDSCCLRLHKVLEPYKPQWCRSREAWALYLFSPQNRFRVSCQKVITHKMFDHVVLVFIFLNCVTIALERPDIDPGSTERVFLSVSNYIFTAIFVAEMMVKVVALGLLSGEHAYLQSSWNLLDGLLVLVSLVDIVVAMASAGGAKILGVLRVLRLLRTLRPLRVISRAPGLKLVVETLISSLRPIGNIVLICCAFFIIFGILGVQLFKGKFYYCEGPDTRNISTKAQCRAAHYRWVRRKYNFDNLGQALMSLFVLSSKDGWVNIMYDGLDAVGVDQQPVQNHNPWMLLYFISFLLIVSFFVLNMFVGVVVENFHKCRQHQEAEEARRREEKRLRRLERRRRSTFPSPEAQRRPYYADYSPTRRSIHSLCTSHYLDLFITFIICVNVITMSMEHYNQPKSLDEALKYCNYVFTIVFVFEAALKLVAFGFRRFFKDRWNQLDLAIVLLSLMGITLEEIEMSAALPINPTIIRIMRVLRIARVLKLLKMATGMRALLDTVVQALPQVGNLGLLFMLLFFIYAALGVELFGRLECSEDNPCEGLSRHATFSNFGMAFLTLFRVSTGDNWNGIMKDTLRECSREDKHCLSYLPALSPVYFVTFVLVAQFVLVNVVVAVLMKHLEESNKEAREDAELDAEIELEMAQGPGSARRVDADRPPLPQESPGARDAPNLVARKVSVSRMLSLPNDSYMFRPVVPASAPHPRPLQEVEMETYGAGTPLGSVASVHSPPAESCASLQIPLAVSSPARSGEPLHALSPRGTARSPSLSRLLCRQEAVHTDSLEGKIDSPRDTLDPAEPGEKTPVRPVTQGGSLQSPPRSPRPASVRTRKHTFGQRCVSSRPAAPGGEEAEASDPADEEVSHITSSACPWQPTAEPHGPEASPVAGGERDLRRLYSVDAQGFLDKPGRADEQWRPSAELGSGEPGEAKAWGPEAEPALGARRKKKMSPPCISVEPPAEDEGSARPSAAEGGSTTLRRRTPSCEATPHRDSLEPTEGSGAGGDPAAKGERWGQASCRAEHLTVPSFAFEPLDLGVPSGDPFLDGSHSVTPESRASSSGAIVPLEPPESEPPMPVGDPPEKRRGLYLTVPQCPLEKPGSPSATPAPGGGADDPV
# PLK1 kinase inh = PLK1 (human) kinase inhibition | recombinant PLK1 kinase, TR-FRET peptide phosphorylation | inhibition, % at 10 µM | 0.53% of 97,000 active | AID 619;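 active = inhibition of 50% or more in the single-concentration screen; inactive = inhibition below 50%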;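 also: 0% = DMSO max control and 100% = H-89 dihydrochloride min control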
# DAT uptake mod = changed human dopamine transporter uptake under cocaine IC80. Q01959. LLC-PK1 hDAT cells, [14C]-dopamine uptake with cocaine IC80; actives deviate in either direction. B-score at 10 µM. 1.3% of 110,000 active;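 active = Z score or B-score, a plate-position-corrected score, falls beyond the plate's 99.7% confidence bounds, in either direction; inactive = both scores lie inside the 99.7% bounds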;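 also: scored against the spread of the other compound wells on the same plate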
# Pyk2 oligo antag = antagonists of human Pyk2 oligomerization | AID 1347419 | z-score (the deposit names both 25 µM and 10 µM) | Q293 cells, Pyk2 FERM NanoBiT luminescence; active compounds read low | 0.83% of 99,000 active;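 active = Z-score of -3 or lower, scaled per plate to the spread of control and sample wells; inactive = z-score above -3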;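 also: negative z-score means lost luminescence so less FERM oligomerization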
# Plk1 PBD FP = inhibitors of human Plk1 polo box domain binding. P53350. Plk1 PBD phosphopeptide binding, fluorescence polarization. inhibition, %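 (tested at about 20 µM)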. 0.13% of 97,000 active. AID 693; in the data active = inhibition above about 34%, passing the limit was not always enough
# * marks the source's active call; other numbers are inactive results; . = not tested or not shown.
SMILES,SDO1 yeast rescue,Cav32 inh,PLK1 kinase inh,DAT uptake mod,Pyk2 oligo antag,Plk1 PBD FP
O=C(CNCCC1=CCCCC1)Nc1ccc(N2CCCCCC2)cc1,-1.1,-5.1*,-22,1.5,-0.28,-30
O=C(Nc1cccc(Cl)c1)ON=C1c2ccccc2-c2ccccc21,-1.1,-0.091,9,-0.0053,1.1,-11
O=C(NCCc1ccccn1)c1cc(-c2ccccc2Cl)nc2ccccc12,0.02,.,.,.,.,.
CSc1ncc(Cl)c(C(=O)C(C#N)c2nc3c(C)cc(C)cc3c(=O)[nH]2)n1 (stereo not given),0.3,-7*,.,-1,-3*,.
CCN(CC)c1ccc(C(=O)OCc2cc(=O)oc3cc(O)ccc23)cc1,-0.76,-0.86,-66,0.069,-3.1*,6
Cc1ccc(NC(=O)c2cc(C(=O)c3cc(Cl)ccc3O)cn(-c3ccc(C)cc3)c2=O)cc1,-0.58,.,.,.,.,.
CCCCN(C(=O)c1cccc2c(=O)c(C)c(-c3ccccc3)oc12)c1ccccc1,-0.87,.,.,.,.,.
C=CCN1C=CC(=O)CC1,.,1.2,.,0.16,.,.
O=C(Cn1nnc(-c2ccc(Cl)cc2)n1)NC1CCN(Cc2ccccc2)CC1,0.27,-5.9*,-2,0.13,1.3,-10
COC(=O)c1cn(-c2ccccc2)nc1-c1ccncc1,0.36,0.41,-6,1.8*,0.9,3
CCNC(=S)NNC(=O)c1cc(Br)cs1,2,.,.,.,.,.
CCCC1(c2ccccc2)NC(=O)N(CC(=O)c2[nH]c(C)c(C(=O)OCC)c2C)C1=O (stereo not given),0.23,-5.6*,-1,1.9,-1.8,34
Cc1cc(C)nc(NS(=O)(=O)c2ccc(NC(=O)c3ccc(S(=O)(=O)N4CCOCC4)cc3)cc2)n1,0.11,0.89,7,-0.6,-0.1,8
O=C(Nc1cccn(Cc2ccc(F)cc2)c1=O)NC1CCCCC1,-1.9,-3,-9,2.3*,0.92,-11
CC(/C=N/Nc1nc(C)cc(C)n1)=C\c1ccc(C(C)C)cc1,0.19,.,.,.,.,.
CN1/C(=C/C(=O)c2nc(S(C)(=O)=O)ncc2Cl)C(C)(C)c2ccccc21,-2.9,1,-7,0.022,-3.8*,-7
Cc1ccc(C(=O)N/N=C/c2ccc3c(c2)OCO3)o1,0.26,.,.,.,.,.
COc1ccc(/C=C/C(O)=C2/C(=O)N(C)C3(C)CC2c2ccccc2O3)cc1 (stereo not given),-1.4,-5*,-9,0.014,-1.3,0
COc1ccc(-c2noc(CSc3nnc(-c4ccccc4)n3C)n2)cc1,-1.1,0.86,-10,2.4,-0.1,-17
Cc1cc(NC(=O)COC(=O)C(Nc2ccc(C(F)(F)F)cc2Cl)C(C)C)no1 (stereo not given),-2.2,-4.5*,-6,0.2,-2.2,-1
COCCOC(=O)c1c(C)nc(SCC(=O)Nc2ccc(C)cc2)c(C#N)c1-c1ccco1,-0.45,-0.012,.,0.11,-2.1,.
COc1ccc(CNC(=O)CS(=O)Cc2nc(-c3ccc(C)cc3)oc2C)cc1 (stereo not given),-0.51,-4.7,-3,0.61,.,-18
O=C(c1ccccc1)c1cccc(NC(=O)c2ccc(Br)o2)c1,-1.7,-3.7*,-40,-9.7*,-2.4,-19
O=C(c1cccc(Br)c1)N1CCN(C(=O)N2CCOCC2)CC1,1.2,0.86,-9,-0.17,-0.74,-8
Cc1cc(=O)oc2c1ccc1oc(/C(=N/O)c3ccccc3)c(C)c12,-0.41,-0.017,-6,0.11,-3.7*,9
SMILES,SDO1 yeast rescue,Cav32 inh,PLK1 kinase inh,DAT uptake mod,Pyk2 oligo antag,Plk1 PBD FP
CC(C)CCNC(=O)c1onc(CSc2ccccn2)c1C(=O)NCCC(C)C,.,-0.99,.,0.15,.,.
Nc1c(CO)nnn1-c1ccccc1,-0.34,.,.,.,.,.
CCCCNC(=O)CN(CCc1ccccc1)S(C)(=O)=O,3,-5.3*,-9,-0.6,0.4,-18
N=c1c2c(-c3ccccc3)c(-c3ccccc3)n(Cc3ccco3)c2ncn1CCO,-0.79,-7.4*,-4,0.35,-1.4,20
N#Cc1c(N)c(C#N)c(-c2ccc(O)cc2)c2c1CCCC2,-1.7,-5.6*,-5,-0.33,-1.9,-25
CCOc1ccccc1C(=O)N1c2ccccc2Sc2ccccc21,-1.7,-5.6*,-11,0.2,-1.9,-23
O=C(NCc1ccco1)C(c1ccco1)N(Cc1cccs1)C(=O)Cn1nnc2ccccc21 (stereo not given),-0.16,0.96,-10,1.1,-3.8*,0
O=C(CN(c1cccc(C(F)(F)F)c1)S(=O)(=O)c1ccc(Cl)c([N+](=O)[O-])c1)NCc1ccc(F)cc1,-0.96,.,.,.,.,.
Cc1nc(NCCc2ccccc2)c(C#N)c(C)c1[N+](=O)[O-],-0.88,.,.,.,.,.
O=C(O)c1ccc(N2C(=O)CC(SC(=Nc3ccccc3)Nc3ccccc3)C2=O)cc1 (stereo not given),1.5,.,.,.,.,.
O=C(Nc1nnc(SCc2ccc(F)cc2)s1)C1Cc2ccccc2CN1C(=O)c1ccco1 (stereo not given),-0.69,-5.7*,-11,-0.11,-0.43,14
CC12CC(NC(=O)N1c1cccc(C(=O)N3CCN(c4ccccc4)CC3)c1)c1ccccc1O2 (stereo not given),1.7,-5.4*,-5,0.8,-0.1,-15
COC1(OC)N=C(N)C2(C#N)C(c3cccc(Oc4ccccc4)c3)C12C#N (stereo not given),-0.05,-5*,-4,0.98,-0.12,27
O=C(c1cccc(COc2cccc3ccccc23)c1)N1CCCC1,-1.5,-3.8,-7,3.7*,-1.3,-9
Cc1cc(O)cc(O)c1-c1onc(C(F)(F)F)c1-c1cscn1,1,-5.2*,58*,0.65,0.62,15
CC(C)CCNC(=O)C(c1ccncc1)N(Cc1cccs1)C(=O)Cn1nnc(-c2ccc(F)cc2)n1 (stereo not given),-0.08,-7.4*,-11,0.59,0.57,7
Cn1c(NC(=O)c2ccc(S(=O)(=O)N3CCOCC3)cc2)cc(=O)n(C)c1=O,0.53,.,.,.,.,.
CCOC(=O)Cn1c(=N)n(Cc2ccccc2)c2ccccc21,1.4,-0.71,-13,-0.81,0.36,-16
Nn1c(SCc2cccc3ccccc23)nnc1-c1ccco1,-0.54,0.088,-3,0.78,-0.08,-11
CCS(=O)(=O)c1ccc2c(c1)N(S(C)(=O)=O)CC(C(=O)NC1CC1)O2 (stereo not given),2,0.33,-7,-1.1,0.25,2
CCCC1=Nc2cc(C(=O)NCCCOC(C)C)ccc2Sc2ccccc21,-1,-4.1,-16,-0.46,-0.44,19
COc1ccc(C(=O)/C(=C\c2ccco2)N2C=CC=CC2=C(C#N)C#N)cc1,-1.3,-6.8*,17,0.24,-0.41,-13
CCOCCCNC(=O)C(c1ccc(Cl)cc1)N1CCN(c2ccccc2)CC1 (stereo not given),-0.98,-1.4,-6,0.29,.,21
